Hits are enriched below; roughly 4.3% of the tested compounds scored in any of these assays.
MITF act: activators of MITF-driven TRPM1 promoter reporter, primary screen, cell-based, SK-MEL-5, luciferase, single point; SK-MEL-5 TRPM1-promoter luciferase, 24 h; % of positive control, neutral wells = 0; activation, % at 12.5 µM; hit rate 0.75% among 300,000; AID 588334, 2011;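 active = mean activation of at least 80% with every replicate also reaching 80%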;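 also: 0% = neutral control wells and 100% = parthenolide positive control wells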
esBAF inh: Bmi1 luciferase reporter increase in mESCs, primary screen, esBAF inhibitor project, mouse ES cells, Bmi1 luciferase knock-in, single point; hit rate 2% among 350,000; reporter increase, % at 12.5 µM; 24 h; 100% = twice the neutral-well signal; AID 602393, 2012; in the data active = activation above about 40%;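 also: 0% = median of the plate's neutral control wells and 100% = double that signal; a rise in the Bmi1 reporter signal indicates esBAF inhibition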
FGF22 binding: binders of human FGF22 protein, primary screen, FGF22 synaptogenesis inhibitor project, biophysical, thermal shift, single point. hit rate 1.5% among 340,000. activity (Tm shift, normalised), % at 9.99 µM. recombinant FGF22 thermal shift, SYPRO orange fluorescence; percent of sucrose octasulfate shift, DMSO zero;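 active = mean Tm shift, scaled 0 neutral to 100 positive control, at about 1.3% or above, every replicate too, limit read from the data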
AF4-AF9 inh: inhibitors of AF4 peptide binding to AF9, primary screen, biochemical, AlphaScreen, biotin-AF4 peptide, FLAG-AF9, single point | Protein AF-9 (Homo sapiens), P42568 | inhibition, % at 10 µM | hit rate 0.47% among 350,000 | AID 651704, 2012;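 active = every replicate reaching a set inhibition limit, whatever the replicate mean, cut at about 25% in these data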;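 also: 0% = plate neutral control median and 100% = total signal loss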
Target sequence (P42568 whole entry, looked up): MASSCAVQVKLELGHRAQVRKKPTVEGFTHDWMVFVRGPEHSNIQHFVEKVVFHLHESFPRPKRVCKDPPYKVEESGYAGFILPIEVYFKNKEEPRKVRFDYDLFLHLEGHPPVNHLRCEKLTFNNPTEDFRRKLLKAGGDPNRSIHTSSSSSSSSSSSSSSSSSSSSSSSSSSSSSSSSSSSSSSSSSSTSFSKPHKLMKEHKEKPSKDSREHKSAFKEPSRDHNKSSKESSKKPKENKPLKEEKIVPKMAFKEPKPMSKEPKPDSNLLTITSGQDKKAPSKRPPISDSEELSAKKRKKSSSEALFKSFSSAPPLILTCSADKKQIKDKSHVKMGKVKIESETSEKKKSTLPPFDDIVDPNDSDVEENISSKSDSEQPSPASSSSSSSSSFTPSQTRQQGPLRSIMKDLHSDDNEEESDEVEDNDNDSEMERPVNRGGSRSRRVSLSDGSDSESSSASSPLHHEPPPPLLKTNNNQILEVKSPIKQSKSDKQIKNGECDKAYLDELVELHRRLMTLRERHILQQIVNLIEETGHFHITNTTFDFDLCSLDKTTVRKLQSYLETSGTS
Wnt act: Wnt/beta-catenin pathway activators, primary screen, cell-based, plate reader, single point; Wnt/beta-catenin reporter cell assay, activator; activation, % at 9.35 µM; hit rate 1.2% among 300,000; AID 743398, 2014; in the data active = activation above about 30%, passing the limit was not always enough;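 also: 0% = neutral control wells and 100% = positive control wells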
SMARCA2 activ: SMARCA2 (BRM) function activators, primary screen, cell-based, luminescence, high throughput | MG213 cells, MMTV-luciferase reporter, dexamethasone, overnight | activation, % at 9.1 µM | hit rate 1% among 370,000 | AID 652017, 2013; in the data active = activation above about 7.8%;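 also: 0% = vehicle wells and 100% = reference activator wells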
SMARCA2 act conf: SMARCA2 (BRM) function activators, confirmation, cell-based, luminescence, triplicate. shares compounds with SMARCA2 activ. MG213 cells, MMTV-luciferase with dexamethasone, overnight; MG213 cells expressing E1A, Rb sequestered; DMSO wells 0%, reference activator 100%. activation, % at 9.1 µM. hit rate 30% among 3,500. AID 652260, 2013;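 active = activation above its plate's cutoff, the mean activation of tested wells plus 3 SD, cut at about 7.9% in these data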
GAL4-VP16 Luc: GAL4-VP16 luciferase reporter activation, counter-screen for SMARCA2 (BRM) activator project, cell-based, pG5luc, luminescence, high throughput; activation, % at 9.1 µM; shares compounds with SMARCA2 activ; hit rate 41% among 3,500; HEK293 GAL4-VP16 pG5luc reporter; scaled: DMSO wells 0%, SAHA wells 100%;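 active = activation above the solvent-only control well mean plus 3 SD, averaged across control plates, cut at about 5.2% in these data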
Numbers without * were called inactive.

O=C(C[C@H]1C=C[C@@H](NC(=O)Nc2ccc(C(F)(F)F)cc2)[C@H](CO)O1)NCc1ccccn1 was read as esBAF inh -5.0, FGF22 binding -0.1 and AF4-AF9 inh -1.5.
For COc1ccc(N=C(C)C2=C(O)CSC2=O)cc1 the results were MITF act -5.8, esBAF inh 31.1, FGF22 binding 0.2, AF4-AF9 inh 0.1, Wnt act 16.1 and SMARCA2 activ 6.0.
Screening COC(=O)c1ccc(N=NN2CCCCC2)cc1 returned MITF act 88.8*, FGF22 binding 0.1, AF4-AF9 inh -1.0, Wnt act -0.5, SMARCA2 activ 12.1*, SMARCA2 act conf 3.7 and GAL4-VP16 Luc 11.4*.
Screening O=c1oc(-c2ccc(Br)o2)nc2ccccc12 returned MITF act 1.3, esBAF inh 8.3, Wnt act 11.7, SMARCA2 activ 13.6*, SMARCA2 act conf 7.3 and GAL4-VP16 Luc 2.8.
`CCOC(=O)c1ccc(N2Cc3ccccc3C2=N)cc1` gave MITF act 46.1, esBAF inh 17.2, Wnt act -0.5, SMARCA2 activ 12.4*, SMARCA2 act conf 10.7* and GAL4-VP16 Luc 3.0.
Screening COC(=O)c1c(-c2cccnc2)csc1NC(=O)c1cc(C)on1 returned MITF act 57.5, esBAF inh 33.9, FGF22 binding 0.3, AF4-AF9 inh 2.4, Wnt act 29.3, SMARCA2 activ 10.3*, SMARCA2 act conf 18.6* and GAL4-VP16 Luc 14.1*.
`Cc1nc(Cl)c2c(n1)NC(=O)CO2` gave FGF22 binding 0.0, AF4-AF9 inh -0.9, Wnt act 0.1, SMARCA2 activ 11.9*, SMARCA2 act conf 0.1 and GAL4-VP16 Luc 0.5.
Screening O=C(COC(=O)CC1CCCC1)Nc1cc2c(cc1Cl)C(=O)c1ccccc1C2=O returned MITF act 29.2, esBAF inh 50.1*, Wnt act 38.6*, SMARCA2 activ 8.1*, SMARCA2 act conf 8.6* and GAL4-VP16 Luc 13.9*.
For CCOC(=O)c1cc(-c2nnc(-c3ccc(Cl)cc3)o2)c(C)nc1C the results were MITF act 7.8, esBAF inh 4.4, FGF22 binding 0.1, AF4-AF9 inh -3.6, Wnt act -2.3 and SMARCA2 activ -0.9.
`COCC(=O)N1CCCCN2[C@H](CO)[C@@H](c3ccc(-c4cccc(C)c4)cc3)[C@@H]2C1` gave FGF22 binding 0.0 and AF4-AF9 inh -4.5.
For COc1cccc(CC(NC(C)=O)C(=O)NC2CCN(c3c4c(nc5ncnn35)CCC4)CC2)c1 (stereo not drawn) the results were MITF act 1.9, SMARCA2 activ 8.4*, SMARCA2 act conf -2.1 and GAL4-VP16 Luc -0.2.
`COc1cccc(C(=O)Nc2ccc(NC(=O)c3ccco3)nc2)c1` gave MITF act 93.0*, esBAF inh 58.9*, SMARCA2 activ 9.7*, SMARCA2 act conf 11.7* and GAL4-VP16 Luc 12.2*.
For CC(C)NC(=O)Nc1ccc2c(c1)C(=O)N([C@H](C)CO)C[C@H](C)[C@@H](CN(C)S(=O)(=O)c1ccc(Cl)cc1)OCCCC[C@@H](C)O2 the results were esBAF inh 1.2, FGF22 binding 0.1 and AF4-AF9 inh -1.1.
For Cc1sc2ccccc2c1CNC[C@H]1O[C@@H](n2ccc(N)nc2=O)[C@H](O)[C@@H]1O the results were esBAF inh 0.4, FGF22 binding -0.1, AF4-AF9 inh -4.9, Wnt act 8.0 and SMARCA2 activ 0.0.

Source: PubChem BioAssay
